Laboratory results as given in the supplement of paper PMC6897291.

Assays:
U-2932 [1] = experiment: growth inhibition by drug plus 177Lu-lilotomab satetraxetan (1 - RLU/untreated control) (fraction); higher = stronger inhibition; details: 177Lu-lilotomab satetraxetan 1 ug/ml
Outline: (§1)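 Plates pre-printed with the Selleck Cambridge Cancer Compound library at 10/100 nM (RIVA) or 10/1,000 nM (U-2932) received 3,000 cells/well. These cells had been washed after 18 h untreated or with a radiolabelled anti-CD37 antibody conjugate (~600 MBq/mg; 0.5 µg/ml RIVA, 1 µg/ml U-2932). Growth inhibition was obtained from RealTime-Glo luminescence in relation to untreated no-drug wells. Each daily read from day 3, taken after 1 h at 37°C, was converted as 1 − RLU/mean of 48 such wells per plate.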

RIVA = experiment: as above; details: 177Lu-lilotomab satetraxetan 0.5 ug/ml
Outline: as §1

U-2932 [2] = experiment: growth inhibition by drug alone (1 - RLU/untreated control) (fraction); higher = stronger inhibition; details: 177Lu-lilotomab satetraxetan 0 ug/ml
Outline: as §1

| Structure (SMILES) | growth inhibition by drug plus 177Lu-lilotomab satetraxetan (U-2932 [1]; 10 nM, time (day): 3) | growth inhibition by drug plus 177Lu-lilotomab satetraxetan (U-2932 [1]; 10 nM, time (day): 4) | growth inhibition by drug plus 177Lu-lilotomab satetraxetan (U-2932 [1]; 10 nM, time (day): 5) | growth inhibition by drug plus 177Lu-lilotomab satetraxetan (U-2932 [1]; 10 nM, time (day): 6) | growth inhibition by drug plus 177Lu-lilotomab satetraxetan (U-2932 [1]; 1000 nM, time (day): 3) | growth inhibition by drug plus 177Lu-lilotomab satetraxetan (U-2932 [1]; 1000 nM, time (day): 4) | growth inhibition by drug plus 177Lu-lilotomab satetraxetan (U-2932 [1]; 1000 nM, time (day): 5) | growth inhibition by drug plus 177Lu-lilotomab satetraxetan (U-2932 [1]; 1000 nM, time (day): 6) | growth inhibition by drug plus 177Lu-lilotomab satetraxetan (RIVA; 10 nM, time (day): 3) | growth inhibition by drug plus 177Lu-lilotomab satetraxetan (RIVA; 10 nM, time (day): 4) | growth inhibition by drug plus 177Lu-lilotomab satetraxetan (RIVA; 10 nM, time (day): 5) | growth inhibition by drug plus 177Lu-lilotomab satetraxetan (RIVA; 10 nM, time (day): 6) | growth inhibition by drug plus 177Lu-lilotomab satetraxetan (RIVA; 100 nM, time (day): 3) | growth inhibition by drug plus 177Lu-lilotomab satetraxetan (RIVA; 100 nM, time (day): 4) | growth inhibition by drug plus 177Lu-lilotomab satetraxetan (RIVA; 100 nM, time (day): 5) | growth inhibition by drug plus 177Lu-lilotomab satetraxetan (RIVA; 100 nM, time (day): 6) | growth inhibition by drug alone (U-2932 [2]; 10 nM, time (day): 3) | growth inhibition by drug alone (U-2932 [2]; 10 nM, time (day): 4) | growth inhibition by drug alone (U-2932 [2]; 10 nM, time (day): 5) | growth inhibition by drug alone (U-2932 [2]; 10 nM, time (day): 6) | growth inhibition by drug alone (U-2932 [2]; 1000 nM, time (day): 3) | growth inhibition by drug alone (U-2932 [2]; 1000 nM, time (day): 4) | growth inhibition by drug alone (U-2932 [2]; 1000 nM, time (day): 5) | growth inhibition by drug alone (U-2932 [2]; 1000 nM, time (day): 6) |
| --- | --- | --- | --- | --- | --- | --- | --- | --- | --- | --- | --- | --- | --- | --- | --- | --- | --- | --- | --- | --- | --- | --- | --- | --- |
| C[C@]12CCC(=O)C(O)=C1CC[C@@H]1[C@@H]2CC[C@]2(C)C(=O)CC[C@@H]12 [Formestane] | -0.06 | -0.00612 | 0.0406 | 0.141 | -0.0681 | -0.018 | 0.0247 | 0.18 | 0.476 | 0.532 | 0.553 | 0.549 | 0.447 | 0.508 | 0.53 | 0.533 | – | – | – | – | – | – | – | – |
| Cc1ccccc1-n1c(Cn2cnc3c(N)ncnc32)nc2cccc(C)c2c1=O | -0.00529 | 0.0455 | 0.107 | 0.209 | 0.0591 | 0.0697 | 0.0914 | 0.26 | – | – | – | – | – | – | – | – | 0.0494 | 0.000763 | 0.0122 | 0.0686 | 0.047 | 0.0488 | 0.0186 | 0.102 |
| O=P1(N(CCCl)CCCl)NCCCO1 (stereo not drawn) [Cyclophosphamide monohydrate] | -0.0289 | -0.00591 | 0.0126 | 0.184 | -0.0442 | 0.00578 | 0.00582 | 0.0795 | – | – | – | – | – | – | – | – | – | – | – | – | – | – | – | – |
| CC(C)[C@]12O[C@H]1[C@@H]1O[C@]13[C@]1(O[C@H]1C[C@H]1C4=C(CC[C@@]13C)C(=O)OC4)[C@@H]2O [Triptolide] | 0.468 | 0.657 | 0.744 | 0.774 | 0.965 | 0.976 | 0.981 | 0.986 | – | – | – | – | – | – | – | – | – | – | – | – | – | – | – | – |
